Measured values published in article PMC12820563, “FoxP3 forms a head-to-head dimer in vivo and stabilizes its multimerization on adjacent microsatellites”.
Whole data set: some 16,000 sequences, median “rpm ratio (pull-down/input)” near 0.94, cut for the highest 2% near 1.7. What follows is part of a selection rich in the highest values, with near analogues and random picks from the rest.

These sequences were tested against T1, MBP-FoxP1dN (Mus musculus, UniProt P58462 326-579) (assay: PD-seq (MBP pull-down with sequencing); 20 mM Tris-HCl pH 7.5, 100 mM NaCl, 1.5 mM MgCl2, 0.4 uM protein, 0.1 uM dsDNA library, 30 min, room temperature, amylose pull-down; high values mean tight binding). Conditions: protein: recombinant; tags: His6-MBP; chain copies: 2; dsDNA, one strand shown.
T1 sequence: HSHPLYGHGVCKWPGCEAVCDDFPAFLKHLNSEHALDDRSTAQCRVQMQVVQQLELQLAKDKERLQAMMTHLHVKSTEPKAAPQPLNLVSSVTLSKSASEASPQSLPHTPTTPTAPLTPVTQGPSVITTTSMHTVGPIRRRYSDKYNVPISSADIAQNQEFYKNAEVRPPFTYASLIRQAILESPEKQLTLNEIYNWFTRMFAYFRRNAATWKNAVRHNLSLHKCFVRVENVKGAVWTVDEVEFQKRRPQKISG
Method in brief: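 A degenerate double-stranded DNA library, filled in with Klenow, was added at 0.1 µM to 0.4 µM His6-MBP-tagged mouse FoxP3 or FoxP1 fragment lacking the N-terminus, expressed in E. coli. Incubation lasted 30 min at room temperature in Tris pH 7.5 buffer with NaCl and MgCl2, after which complexes were collected on amylose resin, washed three times, digested with proteinase K to free the DNA, barcoded by PCR and sequenced by Illumina. Binding is the pooled-replicate reads-per-million enrichment of pull-down over input.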
In the case of “GATGATTGTTCTCCCAGCTGATGAATTGTGTTCTTCGAGTAAACAAATTTTCCTAATCTTTCTGTTCAAGCGCCATCTAC”, the binding signal was 1.33 RPM ratio (pull-down/input).
In the case of “GATGATTGTTCTCCCAGCTGATGAATTAAGGCGATCGAGTAAACAAATTTTCCTAATCTTTCTGTTCAAGCGCCATCTAC”, the binding signal was 0.912 RPM ratio (pull-down/input).
With “GATGATTGTTCTCCCAGCTGATGAATTTATTGACTCGAGTAAACAAATTTTCCTAATCTTTCTGTTCAAGCGCCATCTAC” the binding signal was 1.85 RPM ratio (pull-down/input).
With “GATGATTGTTCTCCCAGCTGATGAATTCTCTCCCTCGAGTAAACAAATTTTCCTAATCTTTCTGTTCAAGCGCCATCTAC” the binding signal was 0.835 RPM ratio (pull-down/input).
“GATGATTGTTCTCCCAGCTGATGAATTTGTTGTGTCGAGTAAACAAATTTTCCTAATCTTTCTGTTCAAGCGCCATCTAC” was tested, and the binding signal was 2.48 RPM ratio (pull-down/input).
With “GATGATTGTTCTCCCAGCTGATGAATTAGATCGGTCGAGTAAACAAATTTTCCTAATCTTTCTGTTCAAGCGCCATCTAC” the binding signal was 0.789 RPM ratio (pull-down/input).
In the case of “GATGATTGTTCTCCCAGCTGATGAATTCTTGTTTTCGAGTAAACAAATTTTCCTAATCTTTCTGTTCAAGCGCCATCTAC”, the binding signal was 2.77 RPM ratio (pull-down/input).
In the case of “GATGATTGTTCTCCCAGCTGATGAATTTTACATATCGAGTAAACAAATTTTCCTAATCTTTCTGTTCAAGCGCCATCTAC”, the binding signal was 0.97 RPM ratio (pull-down/input).
“GATGATTGTTCTCCCAGCTGATGAATTTGTATATTCGAGTAAACAAATTTTCCTAATCTTTCTGTTCAAGCGCCATCTAC” was tested, and the binding signal was 1.71 RPM ratio (pull-down/input).
For “GATGATTGTTCTCCCAGCTGATGAATTTATAATATCGAGTAAACAAATTTTCCTAATCTTTCTGTTCAAGCGCCATCTAC”, the binding signal was 1.31 RPM ratio (pull-down/input).
In the case of “GATGATTGTTCTCCCAGCTGATGAATTAATTTCCTCGAGTAAACAAATTTTCCTAATCTTTCTGTTCAAGCGCCATCTAC”, the binding signal was 0.884 RPM ratio (pull-down/input).
For “GATGATTGTTCTCCCAGCTGATGAATTAAAAAGTTCGAGTAAACAAATTTTCCTAATCTTTCTGTTCAAGCGCCATCTAC”, the binding signal was 0.935 RPM ratio (pull-down/input).
With “GATGATTGTTCTCCCAGCTGATGAATTGTATGTATCGAGTAAACAAATTTTCCTAATCTTTCTGTTCAAGCGCCATCTAC” the binding signal was 1.67 RPM ratio (pull-down/input).
In the case of “GATGATTGTTCTCCCAGCTGATGAATTTTCTATTTCGAGTAAACAAATTTTCCTAATCTTTCTGTTCAAGCGCCATCTAC”, the binding signal was 0.975 RPM ratio (pull-down/input).
With “GATGATTGTTCTCCCAGCTGATGAATTCGTTATTTCGAGTAAACAAATTTTCCTAATCTTTCTGTTCAAGCGCCATCTAC” the binding signal was 1.14 RPM ratio (pull-down/input).
“GATGATTGTTCTCCCAGCTGATGAATTCAGGGGGTCGAGTAAACAAATTTTCCTAATCTTTCTGTTCAAGCGCCATCTAC” was tested, and the binding signal was 0.723 RPM ratio (pull-down/input).
With “GATGATTGTTCTCCCAGCTGATGAATTGACGCCATCGAGTAAACAAATTTTCCTAATCTTTCTGTTCAAGCGCCATCTAC” the binding signal was 1.24 RPM ratio (pull-down/input).
For “GATGATTGTTCTCCCAGCTGATGAATTCTCATATTCGAGTAAACAAATTTTCCTAATCTTTCTGTTCAAGCGCCATCTAC”, the binding signal was 0.94 RPM ratio (pull-down/input).
For “GATGATTGTTCTCCCAGCTGATGAATTGTTATCATCGAGTAAACAAATTTTCCTAATCTTTCTGTTCAAGCGCCATCTAC”, the binding signal was 1.73 RPM ratio (pull-down/input).
“GATGATTGTTCTCCCAGCTGATGAATTTCTACATTCGAGTAAACAAATTTTCCTAATCTTTCTGTTCAAGCGCCATCTAC” was tested, and the binding signal was 0.939 RPM ratio (pull-down/input).
For “GATGATTGTTCTCCCAGCTGATGAATTTTGTCTCTCGAGTAAACAAATTTTCCTAATCTTTCTGTTCAAGCGCCATCTAC”, the binding signal was 0.968 RPM ratio (pull-down/input).
In the case of “GATGATTGTTCTCCCAGCTGATGAATTAATGATGTCGAGTAAACAAATTTTCCTAATCTTTCTGTTCAAGCGCCATCTAC”, the binding signal was 1.2 RPM ratio (pull-down/input).
For “GATGATTGTTCTCCCAGCTGATGAATTGTTTACCTCGAGTAAACAAATTTTCCTAATCTTTCTGTTCAAGCGCCATCTAC”, the binding signal was 2.65 RPM ratio (pull-down/input).
In the case of “GATGATTGTTCTCCCAGCTGATGAATTAGTGAGATCGAGTAAACAAATTTTCCTAATCTTTCTGTTCAAGCGCCATCTAC”, the binding signal was 0.857 RPM ratio (pull-down/input).
For “GATGATTGTTCTCCCAGCTGATGAATTGTTCTTATCGAGTAAACAAATTTTCCTAATCTTTCTGTTCAAGCGCCATCTAC”, the binding signal was 1.41 RPM ratio (pull-down/input).
For “GATGATTGTTCTCCCAGCTGATGAATTTATTATTTCGAGTAAACAAATTTTCCTAATCTTTCTGTTCAAGCGCCATCTAC”, the binding signal was 1.6 RPM ratio (pull-down/input).
With “GATGATTGTTCTCCCAGCTGATGAATTACACGCGTCGAGTAAACAAATTTTCCTAATCTTTCTGTTCAAGCGCCATCTAC” the binding signal was 1.18 RPM ratio (pull-down/input).
For “GATGATTGTTCTCCCAGCTGATGAATTTGTTTTTTCGAGTAAACAAATTTTCCTAATCTTTCTGTTCAAGCGCCATCTAC”, the binding signal was 2.09 RPM ratio (pull-down/input).
In the case of “GATGATTGTTCTCCCAGCTGATGAATTGTCATATTCGAGTAAACAAATTTTCCTAATCTTTCTGTTCAAGCGCCATCTAC”, the binding signal was 1.17 RPM ratio (pull-down/input).
In the case of “GATGATTGTTCTCCCAGCTGATGAATTGCGGCAGTCGAGTAAACAAATTTTCCTAATCTTTCTGTTCAAGCGCCATCTAC”, the binding signal was 0.919 RPM ratio (pull-down/input).
In the case of “GATGATTGTTCTCCCAGCTGATGAATTATTAACATCGAGTAAACAAATTTTCCTAATCTTTCTGTTCAAGCGCCATCTAC”, the binding signal was 1.32 RPM ratio (pull-down/input).
“GATGATTGTTCTCCCAGCTGATGAATTCTTTTGATCGAGTAAACAAATTTTCCTAATCTTTCTGTTCAAGCGCCATCTAC” was tested, and the binding signal was 0.969 RPM ratio (pull-down/input).
For “GATGATTGTTCTCCCAGCTGATGAATTCCGACCATCGAGTAAACAAATTTTCCTAATCTTTCTGTTCAAGCGCCATCTAC”, the binding signal was 0.869 RPM ratio (pull-down/input).
